PubChem BioAssay (NCATS)
Records with an inconclusive call do not appear. The source made the active and inactive calls. Calls follow the shape of the dose curve; as a rule, active = well fitted curve in the direction sought with a large enough effect; inconclusive = small, poorly fitted or top-dose-only effect, or another doubt; inactive = no such curve, though single readings can be large; an effect the other way counts as inactive or inconclusive.

Legend:
[1] = molecular target: Metallo-beta-lactamase type 2 (Klebsiella pneumoniae) (UniProt C7C422); assay: qHTS to identify inhibitors of the New Delhi Metallo-beta-lactamase (NDM): assay validation screen against the NCATS LOPAC Collection (AID 1794843); settings: NDM-1 enzyme, nitrocefin hydrolysis, absorbance 485 nm; series mostly up to 38.4 µM;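 also: nitrocefin turnover by NDM-1 measured as 485 nm absorbance at plateau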
Outline: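 NDM-1 at 2 nM final in 50 mM HEPES pH 7.0 with 1 uM ZnSO4 and 0.01% Tween20 was preincubated with library compounds in DMSO. Nitrocefin (50 uM stock) was then added, and absorbance at 485 nm was read at the kinetic plateau.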

[2] = molecular target: Glutathione peroxidase 1 (Homo sapiens) (UniProt P07203); assay: Primary qHTS Assay for Inhibitors of Recombinant Selenoprotein Glutathione Peroxidase 1 (GPX1) (AID 1845191); settings: recombinant GPX1, GR-coupled NADPH fluorescence, 15 min; series mostly up to 48.8 µM; also: nearly all actives have a fitted effect of over 65% in size
Outline: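 10 nM GPX1 + cpd, 30 min RT; start w/ 1 mM GSH, 0.5 mM cumene hydroperoxide, 0.5 mM NADPH, 100 nM GR, 0.01% BSA; buffer 50 mM Tris-HCl pH 7.5, 2 mM EDTA, 150 mM NaCl; Fl 340/450, 0 & 15 min.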

[3] = molecular target: Phospholipid hydroperoxide glutathione peroxidase GPX4 (Homo sapiens) (UniProt P36969); assay: Primary qHTS Assay for Inhibitors of Recombinant Selenoprotein Glutathione Peroxidase 4 (GPX4) (AID 1845192); settings: recombinant GPX4, GR-coupled NADPH fluorescence, 15 min; series mostly up to 50 µM; also: nearly all actives have a fitted effect of over 65% in size
Outline: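 NADPH consumption, followed by fluorescence at 340/450 nm between 0 and 15 min, reports GPX4 activity via coupled glutathione reductase (100 nM). Enzyme 200 nM was pre-exposed to compound 30 min; 0.5 mM cumene hydroperoxide and 1 mM GSH served as substrates.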

Measured: Potency

Metallo-beta-lactamase type 2 (Klebsiella pneumoniae), sequence (C7C422 whole entry, looked up): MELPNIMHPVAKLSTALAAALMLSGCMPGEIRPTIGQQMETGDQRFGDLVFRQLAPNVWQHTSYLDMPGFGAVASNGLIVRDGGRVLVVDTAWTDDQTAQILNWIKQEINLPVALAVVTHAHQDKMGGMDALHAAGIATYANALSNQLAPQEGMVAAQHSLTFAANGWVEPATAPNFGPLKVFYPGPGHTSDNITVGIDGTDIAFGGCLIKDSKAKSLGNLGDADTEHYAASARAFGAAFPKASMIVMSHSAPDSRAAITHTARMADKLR
Glutathione peroxidase 1 (Homo sapiens), sequence (P07203 whole entry, looked up): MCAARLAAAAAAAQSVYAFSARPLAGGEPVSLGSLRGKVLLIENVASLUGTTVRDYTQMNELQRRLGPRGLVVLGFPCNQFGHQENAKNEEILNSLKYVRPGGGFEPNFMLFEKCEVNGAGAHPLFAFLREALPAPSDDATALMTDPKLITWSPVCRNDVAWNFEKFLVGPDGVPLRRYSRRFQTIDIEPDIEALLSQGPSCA
Phospholipid hydroperoxide glutathione peroxidase GPX4 (Homo sapiens), sequence (P36969 whole entry, looked up): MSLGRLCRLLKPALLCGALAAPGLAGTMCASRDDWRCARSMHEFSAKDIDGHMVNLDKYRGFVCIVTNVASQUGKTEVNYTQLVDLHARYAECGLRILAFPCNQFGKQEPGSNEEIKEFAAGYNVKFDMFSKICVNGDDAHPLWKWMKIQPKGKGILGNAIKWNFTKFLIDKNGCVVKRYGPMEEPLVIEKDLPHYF

COc1ccc(C(=O)NCc2cccnc2)cc1C(=O)NCc1cccnc1
inactive: [1] | [2] | [3]

O=C1Nc2ccc(I)cc2/C1=C/c1cc(Br)c(O)c(Br)c1
inactive: [1] | [2] | [3]

O=C(O)c1cccnc1C(=O)O
inactive: [1] | [2] | [3]

O=c1cc(O)cc(/C=C/c2ccc(O)c(O)c2)o1
inactive: [1] | [2] | [3]

CC[N+](CC)(CC)CC(=O)Nc1c(C)cccc1C
inactive: [1] | [2] | [3]

C=CCn1c(=O)c2c(nc(-c3ccc(S(=O)(=O)O)cc3)n2C)n(C)c1=O
inactive: [1] | [2] | [3]

O=C(O)c1ccccc1Nc1ccccc1
inactive: [1] | [2] | [3]

CNCCNS(=O)(=O)c1cccc2cnccc12
inactive: [1] | [2] | [3]

CC1=C(/C=C/C(C)=C/C=C/C(C)=C\C(=O)O)C(C)(C)CCC1
inactive: [1] | [2] | [3]

C[C@H]1CC2C3CCC4=CC(=O)C=C[C@]4(C)[C@@]3(Cl)[C@@H](O)C[C@]2(C)[C@@]1(O)C(=O)CO (stereo not given in full)
inactive: [1] | [2] | [3]

COc1ccc2c(c1)CCC1C2CC[C@@]2(C)C1CC[C@@H]2NCCCCCCN1C(=O)C=CC1=O (stereo not given in full)
inactive: [1] | [2] | [3]

COc1ccc(CCn2nnnc2C2(c3ccc(C)cc3)CC2)cc1
inactive: [1] | [2] | [3]

Oc1cc2c(cc1O)C(c1ccccc1)CNCC2 (stereo not given)
inactive: [1] | [2] | [3]

NC(N)=[N+]1CCc2ccccc2C1
inactive: [1] | [2] | [3]

O=C(OCCN1CCOCC1)C1(c2ccccc2)CCCCC1
inactive: [1] | [2] | [3]

CCCN(CCc1ccccc1)C1CCc2c(O)cccc2C1 (stereo not given)
inactive: [1] | [2] | [3]

CC#CCOC(=O)c1c(C)nc2sc3c(c2c1N)CCC(O)C3 (stereo not given)
inactive: [1] | [2] | [3]

NC(=Nc1ccccc1)NC(=O)c1nc(Cl)c(N)nc1N
inactive: [1] | [2] | [3]

CCc1ccc2c(-c3cccc(Cl)c3)nc(=O)n(CC)c2n1
inactive: [1] | [2] | [3]

NC1(C(=O)O)CCc2cc(C(=O)O)ccc21 (stereo not given)
inactive: [1] | [2] | [3]

COc1ccc(-c2cc3ncc(C)n3c(Nc3ncccc3C(N)=O)n2)cc1OC
inactive: [1] | [2] | [3]

C=CCNc1ncnc2ccc(Br)cc12
inactive: [1] | [2] | [3]

C=C1C[C@@]23CC[C@H]4[C@@](C)(CCC[C@@]4(C)C(=O)O)[C@@H]2CC[C@]1(O)C3
inactive: [1] | [2] | [3]

NC(=O)CNCCC(c1ccccc1)c1ccccc1
inactive: [1] | [2] | [3]

O=C(O)C1CCCNC1 (stereo not given)
inactive: [1] | [2] | [3]

O=c1[nH]c(=O)c2nc3ccccc3nc2[nH]1
inactive: [1] | [2] | [3]

O=C(O)CCC/C=C\C[C@@H]1[C@@H](/C=C/[C@H](O)C2Cc3ccccc3C2)[C@@H](F)C[C@@H]1O
inactive: [1] | [2] | [3]

N[C@H](C(=O)O)[C@H]1C[C@@H]1C(=O)O
inactive: [1] | [2] | [3]

Cn1cc(C(F)(F)F)nc1-c1ccc(OCC(O)CNCCOc2ccc(O)c(C(N)=O)c2)cc1 (stereo not given)
inactive: [1] | [2] | [3]

Nc1nc2c(nc(Br)n2C2OC3COP(=O)(O)O[C@@H]3C2O)c(=O)[nH]1 (stereo not given in full)
inactive: [1] | [2] | [3]

CCCn1c(=O)c2[nH]c(C3CCCC3)nc2n(CCC)c1=O
inactive: [1] | [2] | [3]

[N-]=[N+]=Nc1ccc(C(=O)CSC[C@H](NC(=O)CC[C@H](N)C(=O)O)C(=O)NCC(=O)O)cc1
inactive: [1] | [2] | [3]

Oc1ccc(/C=C/c2ccc(/C=C/c3ccc(O)cc3)c(Br)c2)cc1
inactive: [1] | [2] | [3]

NC(=O)CC[C@H](N)C(=O)O
inactive: [1] | [2] | [3]

CCCCCC(O)CCCC(=O)O (stereo not given)
inactive: [1] | [2] | [3]

CC1CCN(CC[C@H]2CCCN2S(=O)(=O)c2cccc(O)c2)CC1
inactive: [1] | [2] | [3]

CC(C)(C)c1ccc(/C=C/C(=O)Nc2ccc3c(c2)OCCO3)cc1
inactive: [1] | [2] | [3]

S=C(S)N1CCCC1
inactive: [1] | [2] | [3]

[Li+]
inactive: [1] | [2] | [3]

O=C(O)[C@H]1NCCC[C@H]1C(=O)O
inactive: [1] | [2] | [3]
